About 2,000 (36%) of roughly 5,500 compounds were called active. Inconclusive results (about 18%) are left out. No stated cut-off is given here; in the data, active means normalized growth mostly below about 0.91 (no sharp cut-off); inconclusive means no clear call, values can overlap the other calls; inactive means mostly above about 0.92. The list shows a part of the results.
Experiment: chemical genetic growth profiling, strain panel (AID 1159580);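 further: tested at 20 µM; growth read once vehicle control cultures reached saturation at 30 °C; 1 = growth at the plate median or of vehicle wells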
Conditions: growth OD

Measured: normalized growth

COc1ccc(C2C(=O)c3ccccc3C2=O)cc1
active: S. cerevisiae deletion strains, locus YLR113W, strain HOG1, stronger effect = lower value 0.767 | S. cerevisiae deletion strains, locus YPL256C, strain CLN2, stronger effect = lower value 0.817
inactive: S. cerevisiae deletion strains, locus YJR066W, strain TOR1, stronger effect = lower value 0.897 | S. cerevisiae deletion strains, locus YJR075W, strain HOC1, stronger effect = lower value 0.983 | S. cerevisiae deletion strains, locus YKL009W, strain mrt4, stronger effect = lower value 0.958 | S. cerevisiae deletion strains, locus YKL068W, stronger effect = lower value 0.987 | S. cerevisiae deletion strains, locus YKL085W, strain MDH1 (second series), stronger effect = lower value 0.983 | S. cerevisiae deletion strains, locus YKL085W, strain MDH1, stronger effect = lower value 0.983 | S. cerevisiae deletion strains, locus YKL160W, strain elf1, stronger effect = lower value 0.998 | S. cerevisiae deletion strains, locus YKR001C, strain vps1, stronger effect = lower value 1 | S. cerevisiae deletion strains, locus YKR026C, strain gcn3, stronger effect = lower value 0.96 | S. cerevisiae deletion strains, locus YKR091W, strain srl3, stronger effect = lower value 1.01 | S. cerevisiae deletion strains, locus YLL001W, strain dnm1, stronger effect = lower value 0.997 | S. cerevisiae deletion strains, locus YLL026W, stronger effect = lower value 0.966 | S. cerevisiae deletion strains, locus YLL041C, strain sdh2, stronger effect = lower value 0.982 | S. cerevisiae deletion strains, locus YLR027C, strain aat2, stronger effect = lower value 0.997 | S. cerevisiae deletion strains, locus YLR039C, strain RIC1, stronger effect = lower value 0.993 | S. cerevisiae deletion strains, locus YLR058C, strain SHM2, stronger effect = lower value 0.993 | S. cerevisiae deletion strains, locus YLR102C, strain apc9, stronger effect = lower value 0.989 | S. cerevisiae deletion strains, locus YLR221C, strain rsa3, stronger effect = lower value 1 | S. cerevisiae deletion strains, locus YLR258W, strain gsy2, stronger effect = lower value 1.01 | S. cerevisiae deletion strains, locus YLR262C, strain YPT6 (second series), stronger effect = lower value 0.987 | S. cerevisiae deletion strains, locus YLR262C, strain YPT6, stronger effect = lower value 1.01 | S. cerevisiae deletion strains, locus YLR268W, strain sec22, stronger effect = lower value 1.01 | S. cerevisiae deletion strains, locus YLR320W, strain mms22, stronger effect = lower value 1.02 | S. cerevisiae deletion strains, locus YLR330W, strain CHS5, stronger effect = lower value 1 | S. cerevisiae deletion strains, locus YLR342W, strain FKS1 (second series), stronger effect = lower value 1.02 | S. cerevisiae deletion strains, locus YLR342W, strain FKS1, stronger effect = lower value 1 | S. cerevisiae deletion strains, locus YLR357W, strain rsc2, stronger effect = lower value 1.09 | S. cerevisiae deletion strains, locus YLR370C, strain arc18, stronger effect = lower value 1 | S. cerevisiae deletion strains, locus YLR371W, strain rom2, stronger effect = lower value 1.01 | S. cerevisiae deletion strains, locus YLR384C, strain iki3, stronger effect = lower value 0.992 | S. cerevisiae deletion strains, locus YLR418C, strain cdc73, stronger effect = lower value 0.957 | S. cerevisiae deletion strains, locus YML016C, strain PPZ1, stronger effect = lower value 1.01 | S. cerevisiae deletion strains, locus YML032C, strain rad52, stronger effect = lower value 1.01 | S. cerevisiae deletion strains, locus YML120C, strain ndi1, stronger effect = lower value 0.992 | S. cerevisiae deletion strains, locus YML124C, strain tub3, stronger effect = lower value 0.994 | S. cerevisiae deletion strains, locus YMR058W, strain fet3, stronger effect = lower value 0.979 | S. cerevisiae deletion strains, locus YMR078C, strain ctf18, stronger effect = lower value 0.99 | S. cerevisiae deletion strains, locus YMR125W, strain sto1, stronger effect = lower value 0.994 | S. cerevisiae deletion strains, locus YMR129W, stronger effect = lower value 0.972 | S. cerevisiae deletion strains, locus YMR205C, strain PFK2, stronger effect = lower value 1.01 | S. cerevisiae deletion strains, locus YMR223W, strain ubp8, stronger effect = lower value 0.976 | S. cerevisiae deletion strains, locus YMR231W, strain pep5, stronger effect = lower value 1.02 | S. cerevisiae deletion strains, locus YMR307W, strain GAS1, stronger effect = lower value 1.04 | S. cerevisiae deletion strains, locus YNL067W, strain RPL9B, stronger effect = lower value 0.932 | S. cerevisiae deletion strains, locus YNL071W, strain lat1, stronger effect = lower value 0.986 | S. cerevisiae deletion strains, locus YNL128W, strain TEP1, stronger effect = lower value 0.977 | S. cerevisiae deletion strains, locus YNL153C, strain GIM3, stronger effect = lower value 0.997 | S. cerevisiae deletion strains, locus YNL183C, strain NPR1, stronger effect = lower value 0.882 | S. cerevisiae deletion strains, locus YNL209W, strain ssb2, stronger effect = lower value 0.992 | S. cerevisiae deletion strains, locus YNL233W, strain BNI4, stronger effect = lower value 1 | S. cerevisiae deletion strains, locus YNL248C, strain rpa49, stronger effect = lower value 1.05 | S. cerevisiae deletion strains, locus YNL250W, strain rad50, stronger effect = lower value 0.987 | S. cerevisiae deletion strains, locus YNL271C, strain bni1, stronger effect = lower value 0.983 | S. cerevisiae deletion strains, locus YNL298W, strain CLA4, stronger effect = lower value 0.976 | S. cerevisiae deletion strains, locus YNL307C, strain MCK1, stronger effect = lower value 1.01 | S. cerevisiae deletion strains, locus YNL322C, strain KRE1 (second series), stronger effect = lower value 0.961 | S. cerevisiae deletion strains, locus YNR049C, strain mso1, stronger effect = lower value 0.982 | S. cerevisiae deletion strains, locus YNR052C, strain pop2, stronger effect = lower value 0.987 | S. cerevisiae deletion strains, locus YOL012C, strain htz1 0.937 | S. cerevisiae deletion strains, locus YOL147C, strain pex11, stronger effect = lower value 0.992 | S. cerevisiae deletion strains, locus YOR001W, strain rrp6, stronger effect = lower value 1.02 | S. cerevisiae deletion strains, locus YOR061W, strain CKA2, stronger effect = lower value 0.999 | S. cerevisiae deletion strains, locus YOR069W, strain VPS5, stronger effect = lower value 0.997 | S. cerevisiae deletion strains, locus YOR070C, strain gyp1, stronger effect = lower value 1 | S. cerevisiae deletion strains, locus YOR080W, strain dia2, stronger effect = lower value 1.02 | S. cerevisiae deletion strains, locus YOR083W, strain WHI5, stronger effect = lower value 1.01 | S. cerevisiae deletion strains, locus YOR106W, strain vam3, stronger effect = lower value 1.04 | S. cerevisiae deletion strains, locus YOR136W, strain idh2, stronger effect = lower value 0.984 | S. cerevisiae deletion strains, locus YOR144C, strain elg1, stronger effect = lower value 0.997 | S. cerevisiae deletion strains, locus YOR184W, strain ser1, stronger effect = lower value 0.998 | S. cerevisiae deletion strains, locus YOR231W, strain MKK1, stronger effect = lower value 0.878 | S. cerevisiae deletion strains, locus YOR265W, strain rbl2, stronger effect = lower value 0.995 | S. cerevisiae deletion strains, locus YOR270C, strain vph1, stronger effect = lower value 1.07 | S. cerevisiae deletion strains, locus YOR290C, strain snf2, stronger effect = lower value 1 | S. cerevisiae deletion strains, locus YOR316C, strain cot1, stronger effect = lower value 0.983 | S. cerevisiae deletion strains, locus YPL051W, strain arl3, stronger effect = lower value 1.03 | S. cerevisiae deletion strains, locus YPL078C, strain atp4, stronger effect = lower value 1 | S. cerevisiae deletion strains, locus YPL106C, strain sse1, stronger effect = lower value 1.03 | S. cerevisiae deletion strains, locus YPL240C, strain hsp82, stronger effect = lower value 0.984 | S. cerevisiae deletion strains, locus YPR119W, strain clb2, stronger effect = lower value 0.998 | S. cerevisiae deletion strains, locus YPR141C, strain kar3, stronger effect = lower value 0.977 | S. cerevisiae deletion strains, locus YPR163C, strain tif3, stronger effect = lower value 0.995 | S. cerevisiae deletion strains, locus YPR167C, strain met16, stronger effect = lower value 0.998 | S. cerevisiae deletion strains, strain wtn01, stronger effect = lower value 0.991 | S. cerevisiae strains, strain wild type, stronger effect = lower value 1

From PubChem BioAssay AID1159580 (chemical genetic matrix, 2015)
